TDP1 cell CPT: qHTS for Inhibitors of human tyrosyl-DNA phosphodiesterase 1 (TDP1): qHTS in cells in presence of CPT; chicken DT40 Tdp1-/-;hTDP1 cells + 20 nM CPT, ATP luminescence, 48 h; Potency, µM (top dose mostly 46.2 µM), for the others: top-dose activity change, negative = growth inhibition, usual class: inhibitors; 12% of 420,000 active; further: on the % scale 0 is the no-effect control and ±100 the full control effect; nearly all actives have a fitted effect of over 55% in size
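Cell growth measured by CellTiter-Glo luminescence after a minimum 48 h, 37 C compound exposure with 20 nM CPT in Tdp1-knockout DT40 cells stably expressing hTDP1, seeded 400/well; qHTS titration format.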
ATXN2 expr inh: Primary qHTS for Inhibitors of ATXN expression. HEK-293 ATXN2-luciferase reporter, luminescence, 24 h. Potency, µM (doses to about 57 µM), for the others: at the highest dose activity change, negative = inhibition, most hits filed as inhibitors. 0.72% of 360,000 active; further: on the % scale 0 is the no-effect control and ±100 the full control effect; nearly all actives have a fitted effect of over 55% in size
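ATXN2-luciferase reporter cells (luciferase flanked by upstream and downstream ATXN2 gene portions) were treated 24 h at 37 °C with compounds at up to 57 uM. SteadyGlo luminescence gave expression; GF-AFC fluorescence gave viability.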
TGFb inhibitor: qHTS for Inhibitors of TGF-b; HepG2 CAGA-GFP TGF-b/SMAD3 reporter, GFP fluorescence, 18 h; TGF-beta stimulated, 500 pg/mL final; Potency, µM (highest dose often 46.1 µM), without a hit: top-dose activity, negative = inhibition, usual class: inhibitors; 1.2% of 410,000 active; further: on the % scale 0 is the no-effect control and ±100 the full control effect; nearly all actives have a fitted effect of over 65% in size
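GFP signal (ex488/em500-530) from TGF-beta-stimulated HEPG2 CAGA-GFP cells, 500 pg/mL final, 18 h at 37 degrees C in DMEM plus 1% FBS, normalized to unstimulated and DMSO-stimulated controls.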
ATXN viability: Viability Counterscreen for Primary qHTS for Inhibitors of ATXN expression | S2 cells (HEK-293 line with an ATXN2-luciferase reporter) viability, CellTiter-Fluor protease fluorescence, 24 h | Potency, µM (doses to about 56.7 µM), hits mostly cytotoxic | 0.49% of 400,000 active | AID 651635, 2014; further: nearly all actives have a fitted effect of over 40% in size
HepG2 tox: qHTS for Inhibitors of TGF-b: Cytotox Counterscreen; HepG2 CAGA-GFP viability, ATP luminescence, 18 h; Potency, µM (highest dose often 46.1 µM), for the others: at the highest dose activity change, negative = cytotoxicity, actives largely listed as cytotoxic; 0.76% of 410,000 active
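CellTiter-Glo luminescence gave cytotoxicity after 18 hours at 37 degrees C. The cells were HepG2 CAGA-GFP in 1% FBS DMEM, stimulated with 500 pg/mL TGF-beta after compound addition. %Activity was normalised to no-cell wells (complete cell-killing) and DMSO (no toxicity), and curves were fitted and classified.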
DT40 TDP1 no CPT: qHTS for Inhibitors of human tyrosyl-DNA phosphodiesterase 1 (TDP1): qHTS in cells in absence of CPT | DT40 Tdp1-/- hTDP1 cells, no CPT, ATP luminescence, 48 h | Potency, µM (top dose mostly 46.2 µM), for the others: top-dose activity change, negative = growth inhibition, most hits filed as inhibitors | 15% of 420,000 active; further: on the % scale 0 is the no-effect control and ±100 the full control effect; nearly all actives have a fitted effect of over 55% in size
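Growth of hTDP1-complemented DT40 Tdp1-knockout cells is measured by ATP luminescence after at least 48 hr compound exposure at 37 °C, with DMSO substituting for the 20 nM CPT used in the parallel screen.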
Numbers without * were called inactive; i = inactive; ? = inconclusive; nt = no result shown. Sampled rows, rich in hits. Any-hit rate of the full collection: about 17%. The call rests on the fitted dose curve; in most records, active means well fitted curve in the direction sought with a large enough effect; inconclusive means small, poorly fitted or top-dose-only effect, or another doubt; inactive means no such curve, though single readings can be large; an effect the other way counts as inactive or inconclusive. Potency means the concentration at half of the fitted maximal effect.

SMILES	TDP1 cell CPT	ATXN2 expr inh	TGFb inhibitor	ATXN viability	HepG2 tox	DT40 TDP1 no CPT
CC(=O)c1c(C)[nH]c(C(=O)OCc2csc(CC(=O)Nc3ccccc3C)n2)c1C	18µM*	-26%	-24%	i	-13%	9.2µM*
O=C(c1ccc(S(=O)(=O)NCC2CCCO2)cc1)N1CCN(c2cccc(Cl)c2)CC1 (stereo unspecified)	15µM*	-30%	-19%	i	-21%	15µM*
COc1ccc(F)cc1S(=O)(=O)NCC(c1ccco1)S(=O)(=O)c1cccs1 (stereo unspecified)	?	nt	-29%	nt	2%	?
Cc1ccnc(NC2c3ccccc3C(=O)N2Cc2ccccc2Cl)c1 (stereo unspecified)	?	3%	12%	i	6%	26µM*
CCCn1c(SCC(=O)NC2CCCCC2)nnc1C1CC1	3%	0%	16%	i	0%	4%
COCC(=O)N1CCN(c2cccc(Cl)c2)CC1	-23%	-5%	6%	i	0%	-12%
CCN(Cc1ccccc1)N=Nc1ccccc1	-16%	nt	19%	i	6%	-25%
CCc1ccc(S(=O)(=O)c2nnn3c2nc(N2CCC(C)CC2)c2cc(Cl)ccc23)cc1	18µM*	16%	1%	i	7%	10µM*
CC(C)(C)OC(=O)NC(CNCc1ccccc1)Cc1ccccc1 (stereo unspecified)	13µM*	-4%	3%	i	-23%	?
Cc1nc2ccc(NS(=O)(=O)c3ccc4c(c3)OCCO4)cc2s1	1.8µM*	-21%	?	?	-34%	1.5µM*
COc1ccc(NC(=O)c2oc3ccccc3c2NC(=O)Cc2coc3cc(C)ccc23)cc1	?	11%	5%	i	-11%	12µM*
CCOC(=O)C(C)Oc1cccc2c(=O)n(CC(=O)NCc3ccc(F)cc3)ccc12 (stereo unspecified)	0.82µM*	nt	0%	?	4%	0.73µM*
CCN(C(=O)c1cc2c(=O)[nH]c3ccc(C)cc3c2s1)c1ccc(F)cc1	?	-14%	-12%	i	-21%	?
CC(=O)NC(c1ccc([N+](=O)[O-])cc1)c1c(O)ccc2ccccc12 (stereo unspecified)	-29%	1%	1%	i	-10%	?
COc1ccc(-c2nn(-c3ccccc3)cc2/C=N/N2C(=O)CSC2=S)cc1	18µM*	?	1%	nt	-46%	16µM*
Cc1oc(-c2cc(F)ccc2F)nc1CN(C)Cc1ccc2nccnc2c1	?	-1%	-12%	i	-23%	16µM*
COc1cccc(NC(=O)c2ccc3c(c2)OCCO3)c1	?	?	-24%	i	14µM*	?
CCc1ccc(CNC(=O)c2ccc(CSc3nc4ccncc4n3Cc3ccccc3)cc2)cc1	16µM*	nt	?	nt	-26%	23µM*
